The record followed here is the OligoGym collection.
Further: reference of the scale not given here.

For one assay, the target named is ZMAT5. Nature of the assay: pooled miR-30 sensor sort-seq; sequence = guide strand. The conditions noted are these: shRNA.
ATGTCGTACCAGACCTTCTTGG showed a sensor-assay potency score (higher = more potent) of -1.05.

The sequence TCTCGCTCTGACATGTGGGAAA had a sensor-assay potency score (higher = more potent) of -1.37.

In turn, TTGGAGCCAAAGTCGCACTGGC returned a sensor-assay potency score (higher = more potent) of -0.262.

For the sequence TACTGGAAGACAGTGGTTCTGA, the sensor-assay potency score (higher = more potent) was 0.107.

The sequence AAAATCTGCAGTTGGAGCCAAA had a sensor-assay potency score (higher = more potent) of -1.1.

TGCATCTCGGAACATGTCGTAC: the sensor-assay potency score (higher = more potent) was -1.55.

In turn, TGTCGTACCAGACCTTCTTGGC returned a sensor-assay potency score (higher = more potent) of -0.415.

TACCAGACCTTCTTGGCCTTGA gave a sensor-assay potency score (higher = more potent) of 0.178.

For the sequence TCTGACATGTGGGAAAATCTGC, the sensor-assay potency score (higher = more potent) is -0.533.

Turning to TTGTTCTGCTCATCCAGCAAGA, the sensor-assay potency score (higher = more potent) was -0.992.

Another assay deals with ZMYM3. The assay is described as above. The conditions noted are these: shRNA.
In the case of TTGTCTGTGCTCTCCAAGGTAG, the sensor-assay potency score (higher = more potent) is -0.839.

In the case of TACACTGGGATTAATGTCCAGA, the sensor-assay potency score (higher = more potent) was -0.579.

Consider TTGTACAGCAGCACACAGCCTT, for which the sensor-assay potency score (higher = more potent) was -0.282.

Take TTGACCACAGATCCCATCCTGC: the sensor-assay potency score (higher = more potent) is -0.277.

In turn, TTACACAGGGTCTTGCACCAGA yielded a sensor-assay potency score (higher = more potent) of 0.022.

In turn, TTCTGTTTGACTTCCTTTGGAC had a sensor-assay potency score (higher = more potent) of 0.00295.

The sequence TTGTTCAGTAGACACATCCTCA came in with a sensor-assay potency score (higher = more potent) of 0.00931.

The sequence TTGAGCTCAGCAGCTGAGCAGG registered a sensor-assay potency score (higher = more potent) of -1.2.

The sequence AAACAGGTCACAGTCTTCCAGG gave a sensor-assay potency score (higher = more potent) of -1.1.

TTTGTGACACACTTGAGCGTAG had a sensor-assay potency score (higher = more potent) of 0.22.

With TTGGACTTCATCTCCACCTTGC, the sensor-assay potency score (higher = more potent) came to 0.519.

TAGAACTTGACAGGGCAGCGGA registered a sensor-assay potency score (higher = more potent) of -0.668.
